Inconclusive results are not listed. Activity calls are given as the source filed them. The call rests on the fitted dose curve; in most records, active means well fitted inhibition curve with a large enough effect; inconclusive means small, poorly fitted or top-dose-only effect; inactive means flat fitted curve, though single readings scatter.
How the values were obtained:
[1] = qHTS profiling for inhibitors of Plasmodium falciparum proliferation (AID 504749);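 further: 0% = DMSO vehicle and full inhibition = artemisinin control; nearly all actives have a fitted effect of over 60% in size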; details: P. falciparum in erythrocytes, SYBR Green DNA, 72 h, at 28.7 µM (top of the series)
Procedure, shortened: (§1)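 Three-day growth assay of blood-stage parasites in erythrocytes (0.3% parasitemia, 2.5% hematocrit) at 37 C, 5% CO2, quantified by SYBR Green DNA staining after overnight detergent lysis.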

3D7 = assay: as above; details: P. falciparum in erythrocytes, SYBR Green DNA, 72 h; series mostly up to 28.7 µM
Procedure, shortened: as §1

7G8 = assay: as above; details: P. falciparum in erythrocytes, SYBR Green DNA, 72 h; series mostly up to 28.7 µM
Procedure, shortened: as §1

AA1029 = assay: as above; details: P. falciparum in erythrocytes, SYBR Green DNA, 72 h; series mostly up to 28.7 µM
Procedure, shortened: as §1

AS120 = assay: as above; details: P. falciparum in erythrocytes, SYBR Green DNA, 72 h; series mostly up to 28.7 µM
Procedure, shortened: as §1

ATS189 = assay: as above; details: P. falciparum in erythrocytes, SYBR Green DNA, 72 h; series mostly up to 28.7 µM
Procedure, shortened: as §1

ATS95 = assay: as above; details: P. falciparum in erythrocytes, SYBR Green DNA, 72 h; series mostly up to 28.7 µM
Procedure, shortened: as §1

C2A = assay: as above; details: P. falciparum in erythrocytes, SYBR Green DNA, 72 h; series mostly up to 28.7 µM
Procedure, shortened: as §1

CP185 = assay: as above; details: P. falciparum in erythrocytes, SYBR Green DNA, 72 h; series mostly up to 28.7 µM
Procedure, shortened: as §1

CP191 = assay: as above; details: P. falciparum in erythrocytes, SYBR Green DNA, 72 h; series mostly up to 28.7 µM
Procedure, shortened: as §1

CP192 = assay: as above; details: P. falciparum in erythrocytes, SYBR Green DNA, 72 h; series mostly up to 28.7 µM
Procedure, shortened: as §1

CP194 = assay: as above; details: P. falciparum in erythrocytes, SYBR Green DNA, 72 h; series mostly up to 28.7 µM
Procedure, shortened: as §1

CP201 = assay: as above; details: P. falciparum in erythrocytes, SYBR Green DNA, 72 h; series mostly up to 28.7 µM
Procedure, shortened: as §1

CP203 = assay: as above; details: P. falciparum in erythrocytes, SYBR Green DNA, 72 h; series mostly up to 28.7 µM
Procedure, shortened: as §1

CP211 = assay: as above; details: P. falciparum in erythrocytes, SYBR Green DNA, 72 h; series mostly up to 28.7 µM
Procedure, shortened: as §1

CP215 = assay: as above; details: P. falciparum in erythrocytes, SYBR Green DNA, 72 h; series mostly up to 28.7 µM
Procedure, shortened: as §1

CP217 = assay: as above; details: P. falciparum in erythrocytes, SYBR Green DNA, 72 h; series mostly up to 28.7 µM
Procedure, shortened: as §1

CP237 = assay: as above; details: P. falciparum in erythrocytes, SYBR Green DNA, 72 h; series mostly up to 28.7 µM
Procedure, shortened: as §1

CP238 = assay: as above; details: P. falciparum in erythrocytes, SYBR Green DNA, 72 h; series mostly up to 28.7 µM
Procedure, shortened: as §1

CP247 = assay: as above; details: P. falciparum in erythrocytes, SYBR Green DNA, 72 h; series mostly up to 28.7 µM
Procedure, shortened: as §1

CC(C)CCC[C@@H](C)[C@H]1CC[C@H]2[C@@H]3CC[C@@H]4C[C@H](O)CC[C@]4(C)[C@H]3CC[C@]12C
inactive: activity, negative = inhibition ([1]; parasite line A) -5.47% | activity, negative = inhibition ([1]; parasite line B) 5.75% | Potency (3D7) | Potency (7G8) | Potency (AA1029) | Potency (AS120) | Potency (ATS189) | Potency (ATS95) | Potency (C2A) | Potency (CP185) | Potency (CP191) | Potency (CP192) | Potency (CP194) | Potency (CP201) | Potency (CP203) | Potency (CP211) | Potency (CP215) | Potency (CP217) | Potency (CP237) | Potency (CP238) | Potency (CP247)

Cc1ccc(S(=O)(=O)NCl)cc1
inactive: activity, negative = inhibition ([1]; parasite line A) -0.743% | activity, negative = inhibition ([1]; parasite line B) 4.28% | Potency (3D7) | Potency (7G8) | Potency (AA1029) | Potency (AS120) | Potency (ATS189) | Potency (ATS95) | Potency (C2A) | Potency (CP185) | Potency (CP191) | Potency (CP192) | Potency (CP194) | Potency (CP201) | Potency (CP203) | Potency (CP211) | Potency (CP215) | Potency (CP217) | Potency (CP237) | Potency (CP238) | Potency (CP247)

Oc1cc(O)cc(O)c1
inactive: activity, negative = inhibition ([1]; parasite line A) 0.686% | activity, negative = inhibition ([1]; parasite line B) -2.93% | Potency (3D7) | Potency (7G8) | Potency (AA1029) | Potency (AS120) | Potency (ATS189) | Potency (ATS95) | Potency (C2A) | Potency (CP185) | Potency (CP191) | Potency (CP192) | Potency (CP194) | Potency (CP201) | Potency (CP203) | Potency (CP211) | Potency (CP215) | Potency (CP217) | Potency (CP237) | Potency (CP238) | Potency (CP247)

O=C(O)c1ccc(OCCn2ccnc2)cc1
inactive: activity, negative = inhibition ([1]; parasite line A) 13.9% | activity, negative = inhibition ([1]; parasite line B) 6.25% | Potency (3D7) | Potency (7G8) | Potency (AA1029) | Potency (AS120) | Potency (ATS189) | Potency (ATS95) | Potency (C2A) | Potency (CP185) | Potency (CP191) | Potency (CP192) | Potency (CP194) | Potency (CP201) | Potency (CP203) | Potency (CP211) | Potency (CP215) | Potency (CP217) | Potency (CP237) | Potency (CP238) | Potency (CP247)

COC(=O)C(CN)c1c[nH]c2ccc(OC)cc12 (stereo unspecified)
inactive: activity, negative = inhibition ([1]; parasite line A) -3.75% | activity, negative = inhibition ([1]; parasite line B) -2.84% | Potency (3D7) | Potency (7G8) | Potency (AA1029) | Potency (AS120) | Potency (ATS189) | Potency (ATS95) | Potency (C2A) | Potency (CP185) | Potency (CP191) | Potency (CP192) | Potency (CP194) | Potency (CP201) | Potency (CP203) | Potency (CP211) | Potency (CP215) | Potency (CP217) | Potency (CP237) | Potency (CP238) | Potency (CP247)

CCCOC(=O)c1ccccc1O
inactive: activity, negative = inhibition ([1]; parasite line A) 3.1% | activity, negative = inhibition ([1]; parasite line B) 6.22% | Potency (3D7) | Potency (7G8) | Potency (AA1029) | Potency (AS120) | Potency (ATS189) | Potency (ATS95) | Potency (C2A) | Potency (CP185) | Potency (CP191) | Potency (CP192) | Potency (CP194) | Potency (CP201) | Potency (CP203) | Potency (CP211) | Potency (CP215) | Potency (CP217) | Potency (CP237) | Potency (CP238) | Potency (CP247)
